Screening results deposited in PubChem by several laboratories.
NALP1 inh: NALP1 inflammasome inhibitors in reconstituted yeast, colorimetric, S. cerevisiae, triplicate retest. S. cerevisiae NALP1/ASC/caspase-1 growth, X-gal OD620, 72 h. inhibition, % at 10 µM. 280,000 tested, 0.61% active. AID 2071, 2009; in the data active = inhibition mostly above about 24%, no sharp cut-off; inactive = mostly below about 32%
NLRP3 yeast inh: NALP3 inflammasome inhibitors in reconstituted yeast, primary screen, luminescence, uHTS. Yeast reconstituted NLRP3/ASC/caspase-1, beta-gal luminescence, 24 h. inhibition, % at 10 µM. 330,000 tested, 0.39% active. AID 2825, 2010;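 active = inhibition of 50% or more; inactive = inhibition below 50%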
V-ATPase pH: regulators of yeast V-ATPase proton pumping, primary screen, pHLuorin cytosolic pH fluorescence; S. cerevisiae; response, % at 10 µM; 350,000 tested, 0.37% active; AID 504577, 2011; in the data active = response mostly above about 7.3%, no sharp cut-off; inactive = mostly below about 5.4%; note: actives read high
TIM10 inh: growth inhibitors of isogenic TIM10 control yeast, primary screen, counter-screen for tim10-1 yeast inhibitor project, luminescence, uHTS; S. cerevisiae TIM10 strain growth, BacTiter-Glo luminescence, 24 h; inhibition, % at 10 µM; 330,000 tested, 1.4% active;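 active = inhibition of 40% or more at the single tested concentration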;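 note: wild-type TIM10 isogenic control strain grown at permissive 25 °C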
tim23-1 inh: growth inhibitors of tim23-1 mutant yeast, primary screen, luminescence, uHTS; S. cerevisiae tim23-1 growth, BacTiter-Glo luminescence, 24 h; inhibition, % at 20 µM; 330,000 tested, 1.3% active;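 active = growth inhibition of the mutant yeast at or above 50%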;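 note: temperature-sensitive mutant grown at 25 °C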
tim10-1 inh: growth inhibitors of tim10-1 mutant yeast, primary screen, luminescence, uHTS | 330,000 tested, 2.2% active | S. cerevisiae tim10-1 ts strain growth, BacTiter-Glo, 24 h | inhibition, % at 20 µM | AID 463190, 2010;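 active = inhibition of at least 40%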;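 note: mutant grown at 25 °C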
tim10-1 conf: growth inhibitors of tim10-1 mutant yeast, confirmation, single concentration, luminescence, S. cerevisiae | inhibition, % at 20 µM | S. cerevisiae tim10-1 ts strain growth, BacTiter-Glo, 24 h | shares compounds with tim10-1 inh | 7,400 tested, 56% active | AID 463213, 2010;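 active = inhibition of yeast growth at or above a set limit in either of two repeat tests at 20 µM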;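 note: tim10-1 mutant grown at permissive 25 °C to find synthetic lethal compounds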
Hits are given with their value; . = inactive; / = no result shown. Sampled rows, rich in hits. Any-hit rate of the full collection: about 4.2%.

SMILES | NALP1 inh | NLRP3 yeast inh | V-ATPase pH | TIM10 inh | tim23-1 inh | tim10-1 inh | tim10-1 conf
Cc1ccccc1-c1nc(C(=O)NCC2CCCO2)cc2c1[nH]c1ccccc12 (centres undefined) | . | . | . | . | . | . | /
Cc1ccccc1NC(=O)CSc1nc(N)c2c3c(sc2n1)CSC(C)(C)C3 | . | . | . | . | . | 43.3 | 33.4
COc1ccc(CCNC(=O)[C@H](C)NC(=O)[C@@H]2CSC3c4ccccc4C(=O)N32)cc1 (some centres undefined) | . | . | . | . | . | . | /
COc1ccccc1NC1CCCCC1NS(=O)(=O)c1ccc(C)cc1 (centres undefined) | . | . | . | . | . | 48 | .
O=c1c2c(nc3n1CCCCC3)sc1c(O)c(Br)ccc12 | . | . | . | . | . | 45 | .
Cc1n[nH]c(C)c1Sc1ccccc1N=Cc1cc(Cl)cc([N+](=O)[O-])c1O | . | . | . | . | . | . | /
CCCCc1ccc(NC(=S)N2CCN(C(=O)c3ccco3)CC2)cc1 | . | . | . | . | . | 43 | .
S=c1[nH]nc(-c2ccccn2)n1/N=C/c1cccc2ccccc12 | . | . | . | . | . | 41 | .
Cc1ccc(-c2nn(-c3ccc(F)cc3)cc2C(=O)NC2CCC(O)CC2)cc1 (centres undefined) | / | . | . | . | . | . | /
O=C1c2cccc(Cl)c2C(=O)c2c1cccc2N1CCCC1 | / | . | . | . | . | 53 | 38
Cc1ccccc1NC(=O)c1ccc([N+](=O)[O-])o1 | . | . | . | . | . | 51.0 | 42.0
COC(=O)c1c(NC(=O)Cn2cnc([N+](=O)[O-])n2)sc2c1CCC(C)C2 (centres undefined) | . | . | . | . | . | 49.9 | .
Cc1cc(C)c2c(=O)n3c(nc2c1)C(Cc1ccc(O)cc1)NC(=O)c1cccnc1-3 (centres undefined) | / | / | . | / | / | / | /
CC(=O)Nc1ccc(OC/C=C(\C)Cl)cc1 | . | . | . | . | . | . | /
Cc1cccc(NC(=S)N2CCN(C(=O)c3ccco3)CC2)c1 | . | . | . | . | . | . | /
COc1ccc(C2c3c(ncn(Cc4ccco4)c3=N)Oc3ccc4ccccc4c32)cc1 (centres undefined) | . | . | . | . | . | . | /
CCCN(CCC)S(=O)(=O)c1ccc(C(=O)Nc2nnc(-c3cc(OC)cc(OC)c3)o2)cc1 | . | . | . | . | . | 41 | .
COC(=O)NC(Nc1sc2c(c1C(N)=O)CCCC2)(C(=O)OC)C(F)(F)F (centres undefined) | . | . | . | . | . | . | /
CC1(C)Cc2c(sc(NC(=O)C(=O)N3CCCC3)c2C#N)CO1 | . | . | . | . | . | 40.6 | .
Cc1cccc(NC(=O)CC2SC(=O)N(c3ccccc3)C2=O)c1 (centres undefined) | . | . | . | . | . | 43.3 | 37.0
CCCCCCOc1ccc(N2C(=O)CC(S/C(N)=N/N=C(\C)c3cccs3)C2=O)cc1 (centres undefined) | . | . | . | . | . | . | /
CSc1ccc(S(=O)(=O)N2CCC(C(=O)N3CCc4ccccc4C3)CC2)cc1 | . | . | . | . | . | 42.9 | .
CCc1cccc(NC(=O)CS(=O)Cc2nc(-c3ccc(C)cc3)oc2C)c1 (centres undefined) | . | . | . | . | . | 47 | 35
O=C(CSCc1ccc(F)cc1)N1CCN(c2ccc(F)cc2)CC1 | . | . | . | . | . | . | /
COc1ccc(-c2cc(C3CCN(c4ccc(C(C)=O)cc4[N+](=O)[O-])CC3)[nH]n2)cc1 | . | . | . | . | . | . | /
SMILES | NALP1 inh | NLRP3 yeast inh | V-ATPase pH | TIM10 inh | tim23-1 inh | tim10-1 inh | tim10-1 conf
CC1CC(=O)Nc2ccccc2N1C(=O)CN1C(=O)C(=O)N(C)C1=O (centres undefined) | / | . | . | . | . | . | /
O=C(N/C(=C\c1ccc(Br)cc1)C(=O)N1CCCC1)c1cccs1 | . | . | . | . | . | . | /
COc1cc2c(cc1NC(=S)Nc1cccc(C(F)(F)F)c1)oc1ccccc12 | . | . | . | . | . | 40.3 | .
Cc1nn(-c2ccccc2)c(N2CCCC2)c1/C=N/NC(=S)Nc1ccccc1C(F)(F)F | . | . | . | . | . | 41 | .
C#CCOCCOCCOCCNc1nc(N2CCN(C(=O)Cn3cc(CCCN=C(N)N)nn3)CC2)nc(N2CCN(C(=O)Cn3cc(CCCN=C(N)N)nn3)CC2)n1 | . | / | / | / | / | / | /
COc1ccccc1CCC(=O)Nc1nc2ccccc2[nH]1 | . | . | . | . | . | . | /
CC(C)NC(=O)c1cc(-c2ccco2)nn1-c1ccc(Cl)cc1 | . | . | . | . | . | 43.7 | .
O=C(Nc1ccc(Br)cc1)c1cccc2c1C(=O)N(C1CCCCC1)C2 | . | . | . | . | . | 55 | .
O=c1c2ccccc2oc2cc(C#CC3(O)CCCCC3)ccc12 | / | . | . | . | . | . | /
O=C(Oc1ccc(Br)cc1C(=S)N1CCCC1)c1ccccc1Cl | . | . | . | . | . | . | /
O=C(/C=C/c1ccccc1)CC(O)(c1ccccc1)C(F)(F)F (centres undefined) | . | . | . | . | . | 45 | 39
CCNC(=S)NCc1ccc2c(c1)OCO2 | . | . | . | . | . | . | /
O=C(ON=C1CCN(S(=O)(=O)c2ccccc2)CC1)c1ccc(F)cc1 | . | . | . | . | . | 52.3 | 53.8
COc1cc(/C=N/NC(=O)NC23CC4CC(CC(C4)C2)C3)ccc1O | . | . | . | . | . | 51 | .
O=C1C2C3C=CC(CO)(O3)C2C(=O)N1c1ccccc1-c1ccccc1 (centres undefined) | . | . | . | . | . | 52.7 | 87.2
COc1cccc(N2CC(NC(=O)C(=O)c3c[nH]c4ccccc34)CC2=O)c1 (centres undefined) | / | . | . | . | . | . | /
COc1ccc(C(=O)c2c(N)sc3c2CCN(C)C3)cc1 | . | . | . | . | . | . | /
O=S(=O)(c1cccc(COc2ccc(Cl)cc2Cl)c1)N1CCOCC1 | . | . | . | . | . | . | /
Cc1cc(NCc2ccccc2)n2ncc(-c3ccccc3)c2n1 | . | . | . | . | . | . | /
CCc1nc(Nc2ccccc2OC)c2oc3ccccc3c2n1 | . | . | . | . | . | 42 | .
CCOc1ccc2oc(C(=O)N3CCN(Cc4ccccc4)CC3)c(C)c2c1 | . | . | . | . | . | . | /
COc1ccc(NC(=O)c2cccc(S(=O)(=O)N3CCc4ccccc43)c2)c(OC)c1 | / | / | . | / | / | / | /
O=C(CN1CCN(S(=O)(=O)c2ccc(Cl)cc2)CC1)Nc1ccc2c(c1)CCC2 | . | . | . | . | . | 50.1 | 39.9
Cc1ccc(OCc2n[nH]c(=S)n2-c2ccc(Cl)cc2)cc1 | . | . | . | . | . | . | /
CCn1c(NCc2cccs2)nc2ccccc21 | . | . | . | . | . | . | /
